Results on 19 sequences are retold here after the OligoGym collection.
Further: reference of the scale not given here.

For one assay, the target named is GPX1. Nature of the assay: pooled miR-30 sensor sort-seq; sequence = guide strand. Conditions: shRNA.
For AATCTCTTCGTTCTTGGCGTTC, the sensor-assay potency score (higher = more potent) was -1.08.
In turn, TTCAGAATCTCTTCGTTCTTGG showed a sensor-assay potency score (higher = more potent) of 0.596.
Same read-out and setting: as for TTCCAGGCAACATCGTTGCGAC, the figure is -1; as for TAGGTTTAGAGGAAACACCCTC, -0.561; as for TTTTCTATGAGTCACCGGGATT, -1.88.
On the same count and under the same terms, for AACATCGTTGCGACACACCGGA the value was -0.00294.
On the same count and under the same terms, for ACATCGTTGCGACACACCGGAG the value was -1.77.
With TTCATCTGGGTGTAGTCCCGGA, the sensor-assay potency score (higher = more potent) is -0.32.
Regarding TTGGGGTCGGTCATAAGCGCGG, the sensor-assay potency score (higher = more potent) was -1.09.
On the same count and under the same terms, for TTCGTTCTTGGCGTTCTCCTGA the value was 0.781.
On the same count and under the same terms, as for ATTCTCGATAAGTAGTACCTTG, the figure is -0.704; as for ATTCAGAATCTCTTCGTTCTTG, 0.126.

The target in another assay is GPX2. The assay is described as above. Particulars: shRNA.
In turn, TATGAGGAACTTCTCAAAGTTC showed a sensor-assay potency score (higher = more potent) of -1.27.
On the same count and under the same terms, as for TTGAGCTGGGTGAAGTCCCGGG, the figure is -0.183; as for TTCCAGGCCACATCTGAGCGGC, -0.521.
For TCACATTTTTGGACAAGGGTGA, the sensor-assay potency score (higher = more potent) turned out to be 0.0993.
Still for that read-out and setting: as for TTGCAGCTCGTTGAGCTGGGTG, the figure is -0.963.
As for TATTGGTCTCTTCTAGCAGAGT, the sensor-assay potency score (higher = more potent) is -1.55.
On the same count and under the same terms, for TTGATGGTTGGGAAGGTGCGGC the value was -0.796.
